Screening data from PubChem.
CYP2C9 inh: blockers of cytochrome P450 2C9 activity – biochemical, luminescence, ADME assay, primary screen; P11712; CYP2C9 Supersomes, luciferin-H conversion; inhibition, % at 5 µM; 96,000 tested, 20% active; AID 777, 2007;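 active = blocking of liver enzyme CYP2C9 beyond about 50% at 5 µM, limit read from the data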
CYP2C9 act: human CYP2C9 activators, primary screen, biochemical, luminescence; recombinant CYP2C9, luciferin-H conversion; stronger effect = higher value; factor 1 = untreated enzyme, 0 = blocked; AID 1024, 2008; Cytochrome P450 2C9 (Homo sapiens), P11712; activation factor at 5 µM; 96,000 tested, 1.4% active;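 active = activation factor of 2 or more for CYP2C9 at a 5 µM dose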;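 also: 0 = sulfaphenazole-blocked wells and 1 = vehicle-only wells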
CYP2C19 inh: blockers of cytochrome P450 2C19 activity – biochemical, luminescence, ADME assay, primary screen | P33261 | CYP2C19 Supersomes, luciferin-H EGE luminescence, 30 min | inhibition, % at 5 µM | 96,000 tested, 21% active | AID 778, 2007;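 active = CYP2C19 inhibition above a set limit at 5 µM in the primary screen, cut at about 50% in these data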;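 also: plate controls were negative control wells for no effect and 2.5 mM tranylcypromine positive control for full effect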
Target sequence (P33261 whole entry, looked up): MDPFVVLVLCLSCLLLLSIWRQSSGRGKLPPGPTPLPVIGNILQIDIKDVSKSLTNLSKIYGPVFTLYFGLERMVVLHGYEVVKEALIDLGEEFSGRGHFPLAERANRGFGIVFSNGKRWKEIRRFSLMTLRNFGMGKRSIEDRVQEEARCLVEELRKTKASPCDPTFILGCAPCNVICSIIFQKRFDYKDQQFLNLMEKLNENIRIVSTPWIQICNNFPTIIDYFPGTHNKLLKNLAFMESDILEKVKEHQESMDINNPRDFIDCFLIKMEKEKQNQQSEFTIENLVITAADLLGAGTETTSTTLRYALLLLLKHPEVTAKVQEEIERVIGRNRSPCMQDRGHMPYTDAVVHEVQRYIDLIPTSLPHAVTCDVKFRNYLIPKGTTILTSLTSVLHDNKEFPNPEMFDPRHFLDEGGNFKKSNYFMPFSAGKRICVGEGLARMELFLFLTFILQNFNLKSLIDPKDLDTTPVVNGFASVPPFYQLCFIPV
Measles CPE: compounds protecting cells from measles virus cytopathic effect, primary screen, measles RdRp inhibitor project, single point, MLSMR library, absorbance; Measles virus-infected cells, CPE protection; AID 841, 2007; 140,000 tested, 1.5% active; protection (pct of control), % at 4 µM; in the data active = protection mostly above about 24%, no sharp cut-off; inactive = mostly below about 26%
CYP2C19 act: human CYP2C19 activators, primary screen, biochemical, luminescence | Cytochrome P450 2C19 (Homo sapiens), P33261 | recombinant CYP2C19, luciferin-H EGE luminescence; stronger effect = higher value; 0 = fully inhibited enzyme, 1 = untreated enzyme | activation factor at 5 µM | 96,000 tested, under 10 active | AID 1025, 2008;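 active = activation factor of at least 2 at 5 µM in the primary screen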;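 also: 0 = wells with 2.5 mM tranylcypromine and 1 = vehicle-only wells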
Numbers without * were called inactive; · = no result shown. Only some compounds are listed: those with a hit (about 22% of all), similar ones and a draw of the others.

SMILES	CYP2C9 inh	CYP2C9 act	CYP2C19 inh	Measles CPE	CYP2C19 act
C=CCOc1c(Cl)cc(CNCCC)cc1Cl	24	0.8	59*	2	0.4
Cc1cc(NC(=O)CCC(=O)N(c2ccccc2)C(C(=O)NC2CCCC2)c2cccs2)no1 (stereo not drawn)	70*	0.3	77*	14	0.2
N#Cc1cc2c(nc1SCC(O)CS(=O)(=O)Cc1ccc(Cl)cc1)CCCC2 (stereo not drawn)	81*	0.2	59*	7	0.4
CCOc1ccc(Br)cc1S(=O)(=O)Nc1ccc(C(=O)OCC(=O)N(C)c2ccccc2)cc1	·	·	·	4	·
Cc1cc(C)nc(NCC(O)CNc2ccccc2C)n1 (stereo not drawn)	7	0.9	19	1	0.8
CCn1c2ccccc2c2nnc(SCC(N)=O)nc21	29	0.7	16	11	0.8
Cc1ccc(NC(=O)CC2COc3ccccc3O2)cc1 (stereo not drawn)	29	0.7	69*	14	0.3
Cc1ccc(NC(=O)C(C)N2C(=O)c3ccccc3C2=O)cc1 (stereo not drawn)	24	0.8	41	0	0.6
CCOC(=O)/C(C#N)=C\c1ccco1	8	0.9	1	22	1
CCOC(=O)C1=C(c2ccccc2)NC(SCC(N)=O)=C(C#N)C1c1cccnc1 (stereo not drawn)	63*	0.4	68*	20	0.3
COCCOC(=O)C1=C(C)N(Cc2ccccc2)C(=O)NC1c1ccc(OC)cc1 (stereo not drawn)	74*	0.3	98*	52*	0
Cc1cc(NCCOCCO)n2ncc(-c3ccc(Cl)cc3)c2n1	28	0.7	29	5	0.7
COCCCn1c(SCc2nc3ccccc3c(=O)[nH]2)nc2ccccc2c1=O	67*	0.3	36	9	0.6
Cc1cc2nc(-c3ccc(SCC(=O)Nc4ccc(S(=O)(=O)N5CCCC5)cc4)nc3)[nH]c2cc1C	·	·	·	6	·
Cn1c2c(c(=O)n(C)c1=O)C(NS(=O)(=O)c1ccccc1)(C(F)(F)F)C(=O)N2 (stereo not drawn)	20	0.8	2	12	1
COc1ccccc1NC(=S)NC(=O)C1CC1	·	·	·	8	·
COc1ccc(/C=N/n2cncn2)cc1CSc1ccccn1	35	0.6	83*	4	0.2
O=C(Nc1cc2c(oc1=O)CCCC2=O)c1cccc(Cl)c1	16	0.8	-1	7	1
CC(=O)N1CCC(Nc2ccc(C)cc2)CC1	54*	0.5	6	10	0.9
Cc1ccc(NC(=S)N/C(=N/S(=O)(=O)c2ccccc2)c2ccccc2)cc1	82*	0.2	20	24	0.8
COC(=O)c1ccc2nc(C)c(C)nc2c1	-3	1	-7	12	1.1
O=C1c2ccccc2C(=O)C12OC(c1ccccc1)C1(C(=O)c3ccccc3C1=O)C2c1cccc([N+](=O)[O-])c1 (stereo not drawn)	·	·	·	9	·
Cc1ccccc1Nc1nc(-c2sc(NC(=O)c3ccc([N+](=O)[O-])cc3)nc2C)cs1	44	0.6	52*	12	0.5
CCCCN(C(=O)Cn1nnc2ccccc21)C(C(=O)NCc1ccco1)c1ccncc1 (stereo not drawn)	26	0.7	7	10	0.9
COc1cc2c(C(=O)N3CCCc4ccccc43)cn(C)c(=O)c2cc1OC	11	0.9	26	17	0.7
SMILES	CYP2C9 inh	CYP2C9 act	CYP2C19 inh	Measles CPE	CYP2C19 act
CCOC(=O)Nc1sc(C)nc1-c1ccccc1	18	0.8	61*	15	0.4
COc1cccc(N(C(=O)c2ccco2)c2nc(-c3sc(NC(=O)c4ccco4)nc3C)cs2)c1	55*	0.5	41	1	0.6
CCCCCCC1CCC(C(=O)Nn2c(C)nc3ccccc3c2=O)CC1 (stereo not drawn)	91*	0.1	42	6	0.6
Cc1ccc(C)c(N(CC(=O)NC2CCCC2)C(=O)c2cc3cc4cc(C)ccc4nc3s2)c1	1	1	-12	0	1.1
CS(=O)(=O)N(Cc1ccccc1)c1ccc(C(=O)Nc2cccnc2)cc1	·	·	·	4	·
COc1ccc(C(=O)N(Cc2ccco2)Cc2cccs2)c(O)c1	95*	0	88*	3	0.1
COc1ccc(Cl)cc1NC(=O)c1ccco1	-320	4.2*	32	5	0.7
CCOc1ccc(NC(=O)CCSc2nc3c(c(CC)c2C#N)C(=O)CC(C)(C)C3)cc1	90*	0.1	90*	21	0.1
Cc1ccc(-c2cc(C(=O)NCCCn3ccnc3)c3ccccc3n2)s1	·	·	·	11	·
Cc1ccc(NC(=O)CSc2nc3ccccc3c3nc(CCc4c(C)n[nH]c4C)nn23)cc1F	56*	0.4	-2	4	1
O=C1OC(c2ccccc2)C2(CCCC2)C(=O)C12CCCC2 (stereo not drawn)	3	1	23	3	0.8
COCCCN1C(=O)C(O)=C(C(=O)c2ccco2)C1c1ccccc1 (stereo not drawn)	-5	1.1	-17	2	1.2
COc1ccc(CNC(=O)C(c2ccco2)N(Cc2ccccc2)C(=O)Cc2cccs2)cc1 (stereo not drawn)	·	·	·	23	·
Cc1cc(C)nc(N(C#N)Cc2ccc(Br)cc2)n1	6	0.9	68*	13	0.3
COc1ccccc1OCCCn1c(C)c(C#N)c2ccccc21	78*	0.2	29	3	0.7
CCOC(=O)N1CCC(N2Cc3cccc(C(=O)NC(C)c4ccc5c(c4)OCCO5)c3C2=O)CC1 (stereo not drawn)	98*	0	82*	6	0.2
O=C(NCCN1CCN(C(=O)Nc2ccccc2)CC1)Nc1ccccc1	-4	1	-16	6	1.2
CN(CC(=O)N1CCN(c2cccc(Cl)c2)CC1)S(=O)(=O)c1cnc[nH]1	·	·	·	8	·
COc1ccc2c(c1)C(=NO)c1cc(OC)ccc1-2	96*	0	5	9	0.9
CC(C)OC(=O)c1cccnc1SCC(=O)N(C)c1ccccc1	34	0.7	69*	12	0.3
CC(=O)Nc1ccccc1Sc1ccccc1	20	0.8	79*	7	0.2
O=C(NCC(c1cccnc1)N1CCOCC1)c1ccc2c(c1)OCO2 (stereo not drawn)	·	·	·	14	·
